From PubChem BioAssay AID1159580 (chemical genetic matrix, 2015)
In all, about 5,500 compounds went through this assay and about 2,000 (36%) were called active. Not shown: some 18% with an inconclusive outcome. Cut-off read from the data, not from the text of the source: active = normalized growth mostly below about 0.91 (no sharp cut-off); inconclusive = no clear call, values can overlap the other calls; inactive = mostly above about 0.92. This is one part of the list.

Test: chemical genetic growth profiling, strain panel (AID 1159580);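 note: tested at 20 µM; growth read once vehicle control cultures reached saturation at 30 °C; 1 = growth at the plate median or of vehicle wells; lower values mean less growth of the strain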
Conditions: growth OD

Measured: normalized growth

C[C@H]1[C@H](C)CC[C@]2(CO)CC[C@]3(C)C(=CCC4[C@@]5(C)CC[C@H](O)C(C)(C)C5CC[C@]43C)[C@H]12 (some centres not stated)
inactive: S. cerevisiae deletion strains, locus YKL009W, strain mrt4, active compounds read low 1.01 | S. cerevisiae deletion strains, locus YKL068W, active compounds read low 1.02 | S. cerevisiae deletion strains, locus YKL085W, strain MDH1 (second series), active compounds read low 1.04 | S. cerevisiae deletion strains, locus YKL085W, strain MDH1, active compounds read low 1.04 | S. cerevisiae deletion strains, locus YKL160W, strain elf1, active compounds read low 0.995 | S. cerevisiae deletion strains, locus YKL190W, strain CNB1, active compounds read low 1.01 | S. cerevisiae deletion strains, locus YKR001C, strain vps1, active compounds read low 1.03 | S. cerevisiae deletion strains, locus YKR026C, strain gcn3, active compounds read low 0.997 | S. cerevisiae deletion strains, locus YKR091W, strain srl3, active compounds read low 0.988 | S. cerevisiae deletion strains, locus YLL001W, strain dnm1, active compounds read low 1.01 | S. cerevisiae deletion strains, locus YLL026W, active compounds read low 1.01 | S. cerevisiae deletion strains, locus YLL041C, strain sdh2, active compounds read low 1 | S. cerevisiae deletion strains, locus YLR027C, strain aat2, active compounds read low 0.976 | S. cerevisiae deletion strains, locus YLR039C, strain RIC1, active compounds read low 1.08 | S. cerevisiae deletion strains, locus YLR058C, strain SHM2, active compounds read low 1.02 | S. cerevisiae deletion strains, locus YLR102C, strain apc9, active compounds read low 1.02 | S. cerevisiae deletion strains, locus YLR113W, strain HOG1, active compounds read low 0.967 | S. cerevisiae deletion strains, locus YLR221C, strain rsa3, active compounds read low 0.986 | S. cerevisiae deletion strains, locus YLR258W, strain gsy2, active compounds read low 0.989 | S. cerevisiae deletion strains, locus YLR262C, strain YPT6 (second series), active compounds read low 1.04 | S. cerevisiae deletion strains, locus YLR262C, strain YPT6, active compounds read low 1.08 | S. cerevisiae deletion strains, locus YLR268W, strain sec22, active compounds read low 1.03 | S. cerevisiae deletion strains, locus YLR320W, strain mms22, active compounds read low 0.987 | S. cerevisiae deletion strains, locus YLR330W, strain CHS5, active compounds read low 1.01 | S. cerevisiae deletion strains, locus YLR342W, strain FKS1 (second series), active compounds read low 1 | S. cerevisiae deletion strains, locus YLR342W, strain FKS1, active compounds read low 0.989 | S. cerevisiae deletion strains, locus YLR357W, strain rsc2, active compounds read low 0.999 | S. cerevisiae deletion strains, locus YLR370C, strain arc18, active compounds read low 1 | S. cerevisiae deletion strains, locus YLR371W, strain rom2, active compounds read low 1.03 | S. cerevisiae deletion strains, locus YLR384C, strain iki3, active compounds read low 0.974 | S. cerevisiae deletion strains, locus YLR418C, strain cdc73, active compounds read low 1.03 | S. cerevisiae deletion strains, locus YML016C, strain PPZ1, active compounds read low 1.02 | S. cerevisiae deletion strains, locus YML032C, strain rad52, active compounds read low 1.02 | S. cerevisiae deletion strains, locus YML120C, strain ndi1, active compounds read low 0.988 | S. cerevisiae deletion strains, locus YML124C, strain tub3, active compounds read low 1.03 | S. cerevisiae deletion strains, locus YMR058W, strain fet3, active compounds read low 1 | S. cerevisiae deletion strains, locus YMR078C, strain ctf18, active compounds read low 1.03 | S. cerevisiae deletion strains, locus YMR125W, strain sto1, active compounds read low 1.01 | S. cerevisiae deletion strains, locus YMR129W, active compounds read low 0.988 | S. cerevisiae deletion strains, locus YMR205C, strain PFK2, active compounds read low 0.98 | S. cerevisiae deletion strains, locus YMR223W, strain ubp8, active compounds read low 1.02 | S. cerevisiae deletion strains, locus YMR231W, strain pep5, active compounds read low 1 | S. cerevisiae deletion strains, locus YMR263W, strain SAP30, active compounds read low 1.01 | S. cerevisiae deletion strains, locus YMR307W, strain GAS1, active compounds read low 1.06 | S. cerevisiae deletion strains, locus YNL067W, strain RPL9B, active compounds read low 1.01 | S. cerevisiae deletion strains, locus YNL071W, strain lat1, active compounds read low 0.995 | S. cerevisiae deletion strains, locus YNL183C, strain NPR1, active compounds read low 0.967 | S. cerevisiae deletion strains, locus YNL209W, strain ssb2, active compounds read low 0.988 | S. cerevisiae deletion strains, locus YNL233W, strain BNI4, active compounds read low 1.01 | S. cerevisiae deletion strains, locus YNL248C, strain rpa49, active compounds read low 1 | S. cerevisiae deletion strains, locus YNL250W, strain rad50, active compounds read low 1.04 | S. cerevisiae deletion strains, locus YNL271C, strain bni1, active compounds read low 1.02 | S. cerevisiae deletion strains, locus YNL298W, strain CLA4, active compounds read low 1.01 | S. cerevisiae deletion strains, locus YNL307C, strain MCK1, active compounds read low 1.04 | S. cerevisiae deletion strains, locus YNL322C, strain KRE1 (second series), active compounds read low 0.99 | S. cerevisiae deletion strains, locus YNR049C, strain mso1, active compounds read low 0.99 | S. cerevisiae deletion strains, locus YNR052C, strain pop2, active compounds read low 1.01 | S. cerevisiae deletion strains, locus YOL006C, strain TOP1, active compounds read low 1.07 | S. cerevisiae deletion strains, locus YOL012C, strain htz1 1.12 | S. cerevisiae deletion strains, locus YOL147C, strain pex11, active compounds read low 1.02 | S. cerevisiae deletion strains, locus YOR001W, strain rrp6, active compounds read low 0.946 | S. cerevisiae deletion strains, locus YOR061W, strain CKA2, active compounds read low 1.01 | S. cerevisiae deletion strains, locus YOR069W, strain VPS5, active compounds read low 1.01 | S. cerevisiae deletion strains, locus YOR070C, strain gyp1, active compounds read low 0.975 | S. cerevisiae deletion strains, locus YOR080W, strain dia2, active compounds read low 0.992 | S. cerevisiae deletion strains, locus YOR083W, strain WHI5, active compounds read low 0.995 | S. cerevisiae deletion strains, locus YOR106W, strain vam3, active compounds read low 1.01 | S. cerevisiae deletion strains, locus YOR136W, strain idh2, active compounds read low 1.03 | S. cerevisiae deletion strains, locus YOR144C, strain elg1, active compounds read low 1.02 | S. cerevisiae deletion strains, locus YOR184W, strain ser1, active compounds read low 1.01 | S. cerevisiae deletion strains, locus YOR231W, strain MKK1, active compounds read low 0.996 | S. cerevisiae deletion strains, locus YOR265W, strain rbl2, active compounds read low 0.986 | S. cerevisiae deletion strains, locus YOR270C, strain vph1, active compounds read low 0.984 | S. cerevisiae deletion strains, locus YOR290C, strain snf2, active compounds read low 0.998 | S. cerevisiae deletion strains, locus YOR316C, strain cot1, active compounds read low 1.03 | S. cerevisiae deletion strains, locus YPL051W, strain arl3, active compounds read low 0.998 | S. cerevisiae deletion strains, locus YPL078C, strain atp4, active compounds read low 0.993 | S. cerevisiae deletion strains, locus YPL106C, strain sse1, active compounds read low 1.09 | S. cerevisiae deletion strains, locus YPL240C, strain hsp82, active compounds read low 1.01 | S. cerevisiae deletion strains, locus YPL241C, strain CIN2, active compounds read low 0.995 | S. cerevisiae deletion strains, locus YPL256C, strain CLN2, active compounds read low 1.07 | S. cerevisiae deletion strains, locus YPR119W, strain clb2, active compounds read low 1.03 | S. cerevisiae deletion strains, locus YPR141C, strain kar3, active compounds read low 1.04 | S. cerevisiae deletion strains, locus YPR163C, strain tif3, active compounds read low 1.03 | S. cerevisiae deletion strains, locus YPR167C, strain met16, active compounds read low 1.02 | S. cerevisiae deletion strains, strain wtn01, active compounds read low 1.01 | S. cerevisiae strains, strain wild type, active compounds read low 1
